Inconclusive results are not listed. The source made the active and inactive calls. Unless noted, calls follow the shape of the dose curve; as a rule, active = well fitted curve in the direction sought with a large enough effect in the repeat runs; inconclusive = weak or mixed curves; inactive = no such curve, though single readings can be large; an effect the other way counts as inactive or inconclusive.
What was measured:
[1] = qHTS assay to identify small molecule antagonists of the glucocorticoid receptor (GR) signaling pathway - cell viability counter screen (AID 720693); also: nearly all actives have a fitted effect of over 55% in size
[2] = qHTS assay for identifying genotoxic compounds that show differential cytotoxicity against isogenic chicken DT40 cell lines with known DNA damage response pathways - wild type cell line (AID 743012); also: nearly all actives have a fitted effect of over 60% in size; also: potency is read from the fitted curve at half-maximal effect
Summary of the method: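 Using parental DT40 (300 cells/well), compounds delivered in DMSO incubate 40 h at 37 C/5% CO2. CellTiter-Glo reagent then stands 30 min at room temperature, and luminescence gives cell viability.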

[3] = qHTS assay for identifying genotoxic compounds that show differential cytotoxicity against isogenic chicken DT40 cell lines with known DNA damage response pathways - Rev3 mutant cell line (AID 743014); also: nearly all actives have a fitted effect of over 55% in size; also: potency is read from the fitted curve at half-maximal effect
[4] = qHTS assay for identifying genotoxic compounds that show differential cytotoxicity against isogenic chicken DT40 cell lines with known DNA damage response pathways - Rad54/Ku70 mutant cell line (AID 743015); also: nearly all actives have a fitted effect of over 60% in size; also: potency is read from the fitted curve at half-maximal effect
[5] = qHTS assay to identify small molecule antagonists of the androgen receptor (AR) signaling pathway - cell viability counter screen (AID 743033; also: nearly all actives have a fitted effect of over 45% in size; also: potency is read from the fitted curve at half-maximal effect)
[6] = target: Androgen receptor (Homo sapiens) (UniProt P10275); experiment: qHTS assay to identify small molecule agonists of the androgen receptor (AR) signaling pathway (AID 743036; active = well fitted activation curve with a large enough effect in the signal ratio in the repeat runs, with a control signal flat, not every such curve was filed as active; the % refers to the signal ratio)
Androgen receptor (Homo sapiens), sequence (P10275 whole entry, looked up): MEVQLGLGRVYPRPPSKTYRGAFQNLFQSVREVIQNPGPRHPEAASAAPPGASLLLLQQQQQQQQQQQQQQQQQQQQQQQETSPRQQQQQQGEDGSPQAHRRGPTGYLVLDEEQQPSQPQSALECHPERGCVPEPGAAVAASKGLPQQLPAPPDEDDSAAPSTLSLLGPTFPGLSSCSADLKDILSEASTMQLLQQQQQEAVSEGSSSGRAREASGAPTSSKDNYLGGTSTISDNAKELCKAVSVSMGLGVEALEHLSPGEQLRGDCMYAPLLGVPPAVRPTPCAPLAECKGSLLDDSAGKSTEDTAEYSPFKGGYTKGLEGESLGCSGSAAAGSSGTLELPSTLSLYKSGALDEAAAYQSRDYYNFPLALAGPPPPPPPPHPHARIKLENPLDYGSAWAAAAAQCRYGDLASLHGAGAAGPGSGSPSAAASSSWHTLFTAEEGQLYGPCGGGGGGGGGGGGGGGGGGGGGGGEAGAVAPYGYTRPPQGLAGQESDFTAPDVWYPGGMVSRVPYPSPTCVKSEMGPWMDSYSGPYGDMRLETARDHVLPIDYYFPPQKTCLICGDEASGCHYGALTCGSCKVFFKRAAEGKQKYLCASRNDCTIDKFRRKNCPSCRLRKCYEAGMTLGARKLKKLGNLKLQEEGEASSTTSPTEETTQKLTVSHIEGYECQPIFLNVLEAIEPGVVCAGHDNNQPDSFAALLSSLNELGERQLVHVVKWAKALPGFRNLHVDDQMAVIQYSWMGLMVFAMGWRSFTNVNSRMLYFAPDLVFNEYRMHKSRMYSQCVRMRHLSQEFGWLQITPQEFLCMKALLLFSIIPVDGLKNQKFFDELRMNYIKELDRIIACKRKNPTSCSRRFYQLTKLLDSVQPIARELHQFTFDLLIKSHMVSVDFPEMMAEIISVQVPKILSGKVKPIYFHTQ
Summary of the method: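 Quantitative HTS of the Tox21 10K library in HEK293 cells bearing a stably integrated UAS-controlled beta-lactamase reporter. Compound exposure lasted 16 h at 37C. Reporter activity was detected by FRET substrate fluorescence after 2 h at room temperature.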

[7] = target: Androgen receptor (Homo sapiens) (UniProt P10275); experiment: qHTS assay to identify small molecule agonists of the androgen receptor (AR) signaling pathway using the MDA cell line (AID 743040; also: nearly all actives have a fitted effect of over 20% in size)
Summary of the method: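 MDA-kb2 breast carcinoma cells carrying MMTV-luciferase (responsive to AR and GR), plated 5 h then treated 16 h with compounds at 37C, 0% CO2. Read-out was ONE-Glo luminescence after 30 min at room temperature.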

[8] = target: Androgen receptor (Homo sapiens) (UniProt P10275); experiment: qHTS assay to identify small molecule antagonists of the androgen receptor (AR) signaling pathway using the MDA cell line (AID 743042; also: nearly all actives have a fitted effect of over 55% in size; also: potency is read from the fitted curve at half-maximal effect)
Summary of the method: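 MDA-kb2 breast carcinoma cells carrying MMTV-luciferase (AR/GR responsive) were co-treated with compounds and the agonist R1881 for 16 h at 37C. Inhibition read as ONE-Glo luminescence; CellTiter-Fluor fluorescence measured in parallel for cytotoxicity.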

[9] = target: Androgen receptor (Homo sapiens) (UniProt P10275); experiment: qHTS assay to identify small molecule antagonists of the androgen receptor (AR) signaling pathway (AID 743035; active = well fitted inhibition curve with a large enough effect in the signal ratio in the repeat runs, not every such curve was filed as active; the % refers to the signal ratio; also: potency is read from the fitted curve at half-maximal effect)
Summary of the method: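 Using qHTS, AR-UAS-bla GripTite HEK293 cells received compound, then R1881, and were cultured 16 h at 37C/5% CO2 before a 2 h room-temperature LiveBLAzer B/G FRET substrate step and fluorescence measurement.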

[10] = qHTS assay to identify small molecule antagonists of the androgen receptor (AR) signaling pathway using the MDA cell line - cell viability counter screen (AID 743041; also: nearly all actives have a fitted effect of over 45% in size)
Summary of the method: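 MDA-kb2 AR-luc cells (MMTV-luciferase, AR/GR responsive) treated with compounds plus R1881 agonist for 16 h at 37C. CellTiter-Fluor added at 15.5 h; fluorescence read after 30 min in the same wells.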

Measured: Potency

CCCCCCC(C)(C)C(=O)O
inactive: [1] | [2] | [3] | [4] | [5] | [6] | [7] | [8]

O=C1NC(=O)c2cc([N+](=O)[O-])ccc21
inactive: [1] | [2] | [3] | [4] | [5] | [9] | [7] | [10] | [8]

CCN(CC)CCNC(=O)COc1ccc(OC)cc1
inactive: [1] | [2] | [3] | [4] | [5] | [10]

C=C1c2cccc(O)c2C(O)=C2C(=O)[C@]3(O)C(O)=C(C(N)=O)C(=O)[C@@H](N(C)C)[C@@H]3[C@@H](O)[C@H]12
inactive: [1] | [2] | [3] | [4] | [5] | [10]

CCC(C)COC(C)=O (stereo unspecified)
inactive: [1] | [2] | [3] | [4] | [5] | [10]

CCC(C)(C)OC
inactive: [1] | [2] | [3] | [4] | [5] | [10]

CCC1CO1 (stereo unspecified)
inactive: [1] | [2] | [3] | [4] | [5] | [10]

C=COCC(C)C
inactive: [1] | [2] | [3] | [4] | [5] | [10]

CC[C@]1(O)C[C@H]2CN(CCc3c([nH]c4ccccc34)[C@@](C(=O)OC)(c3cc4c(cc3OC)N(C=O)[C@H]3[C@@](O)(C(=O)OC)[C@H](OC(C)=O)[C@]5(CC)C=CCN6CC[C@]43[C@@H]65)C2)C1
inactive: [1] | [5] | [7] | [8]
active: [2] 0.0075 µM | [3] 0.0053 µM | [4] 0.0106 µM | [9] 0.0338 µM

Oc1ccc(Cl)c2cccnc12
inactive: [1] | [6] | [7]
active: [2] 2.98 µM | [3] 4.22 µM | [4] 6.68 µM | [5] 13.4 µM | [9] 19 µM | [8] 9.44 µM

NC(=O)c1ccncc1
inactive: [1] | [2] | [3] | [4] | [5] | [9] | [6] | [7] | [10] | [8]

C1COC1
inactive: [1] | [2] | [3] | [4] | [5] | [9] | [6] | [10] | [8]

Cc1cc(C)cc(N)c1
inactive: [1] | [2] | [3] | [4] | [5] | [9] | [6] | [7] | [8]

C=C1C[C@@]23CC[C@H]4[C@@](C)(CCC[C@@]4(C)C(=O)O[C@@H]4O[C@H](CO)[C@@H](O)[C@H](O)[C@H]4O)[C@@H]2CC[C@]1(O[C@@H]1O[C@H](CO)[C@@H](O)[C@H](O[C@@H]2O[C@H](CO)[C@@H](O)[C@H](O)[C@H]2O)[C@H]1O[C@@H]1O[C@H](CO)[C@@H](O)[C@H](O)[C@H]1O)C3
inactive: [1] | [2] | [3] | [4] | [5] | [9] | [6] | [7] | [8]

CN1C(=O)OC(C)(C)C1=O
inactive: [1] | [2] | [3] | [4] | [5] | [10]

OCCN1CCN(CCCN2c3ccccc3Sc3ccc(Cl)cc32)CC1
inactive: [1] | [10]
active: [2] 3.59 µM | [3] 2.85 µM | [4] 4.52 µM | [5] 4.56 µM

C=C(C)[C@@H]1CCC2=CCC[C@@H](C)[C@]2(C)C1
active: [2] 27.3 µM | [3] 27.3 µM | [4] 15.4 µM
inactive: [1] | [5] | [9] | [6] | [7] | [10] | [8]

Nc1ccc(N=Nc2ccccc2)c(N)c1
active: [2] 53.3 µM | [3] 53.3 µM | [4] 59.8 µM
inactive: [1] | [5] | [10]

CC(=O)OCC(=O)NCCCOc1cccc(CN2CCCCC2)c1
inactive: [1] | [2] | [3] | [4] | [5] | [9] | [6] | [7] | [10] | [8]

O=[N+]([O-])c1ccc(Nc2ccc(Nc3ccccc3)c(S(=O)(=O)O)c2)c([N+](=O)[O-])c1
inactive: [1] | [2] | [3] | [4] | [5] | [10]

Nc1cccc2c1CN(C1CCC(=O)NC1=O)C2=O (stereo unspecified)
inactive: [1] | [2] | [3] | [4] | [5] | [10]

O=C1NCCN1CCO
inactive: [1] | [2] | [3] | [4] | [5] | [10]

Cc1ccc(OC(=O)c2ccccc2O)cc1
inactive: [1] | [2] | [3] | [4] | [5] | [10]

CCC(OCCCOC)OC(C)=O (stereo unspecified)
inactive: [1] | [2] | [3] | [4] | [5] | [10]

COC(=O)CCS
inactive: [1] | [2] | [3] | [4] | [5] | [10]

O=C(O)c1cccc(-c2noc(-c3ccccc3F)n2)c1
inactive: [1] | [2] | [3] | [4] | [5] | [10]

C[C@]1(Cn2ccnn2)[C@H](C(=O)O)N2C(=O)C[C@H]2S1(=O)=O
inactive: [1] | [2] | [3] | [4] | [5] | [10]

C=CC(=O)[O-].C=CC(=O)[O-].[Zn+2]
inactive: [1] | [2] | [3] | [4] | [5] | [10]

C=C1CCC2CC1C2(C)C (stereo unspecified)
inactive: [1] | [2] | [3] | [4] | [5] | [10]

CN(C)CCN1C(=O)c2ccccc2N(C)c2ccccc21
inactive: [1] | [2] | [3] | [4] | [5] | [10]
